# The list is not random: actives were taken first. Their share in the collection is about 2.5%.
# rRNA inh HTS: selective bacterial rRNA inhibition in E. coli; hit rate 1.6% among 350,000; GFP signal change (wild-type ribosome), % (concentration not given with the values); E. coli WT GFP vs humanized-ribosome RFP mutants, fluorescence, 24 h; stronger effect = lower value; DMSO median 0, no signal -100;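 active = significant combined selectivity score with lowered wild-type GFP, culture density cut under 30%, mutant RFP and density less affected; inactive = any of these conditions unmet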
# CASP6 VEID inh: caspase-6 (human) enzyme inhibition | hit rate 0.53% among 350,000 | purified caspase-6, Z-VEID-R110 cleavage fluorescence | P55212 | inhibition, % at 12.5 µM;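 active = mean inhibition across replicates at least about 35%, with every replicate also reaching that limit, limit read from the data; inconclusive = only one of the two criteria met; inactive = neither criterion met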;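 also: 0% = median of neutral control wells and 100% = no fluorescence left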
# NSD2 inh: inhibitors of human histone methyltransferase NSD2; AID 743445; inhibition, % at 12.5 µM; NSD2 peptide methylation, AlphaScreen, 120 min; hit rate 0.54% among 310,000; O96028; in the data active = inhibition above about 50%
# Target sequence (O96028 whole entry, looked up): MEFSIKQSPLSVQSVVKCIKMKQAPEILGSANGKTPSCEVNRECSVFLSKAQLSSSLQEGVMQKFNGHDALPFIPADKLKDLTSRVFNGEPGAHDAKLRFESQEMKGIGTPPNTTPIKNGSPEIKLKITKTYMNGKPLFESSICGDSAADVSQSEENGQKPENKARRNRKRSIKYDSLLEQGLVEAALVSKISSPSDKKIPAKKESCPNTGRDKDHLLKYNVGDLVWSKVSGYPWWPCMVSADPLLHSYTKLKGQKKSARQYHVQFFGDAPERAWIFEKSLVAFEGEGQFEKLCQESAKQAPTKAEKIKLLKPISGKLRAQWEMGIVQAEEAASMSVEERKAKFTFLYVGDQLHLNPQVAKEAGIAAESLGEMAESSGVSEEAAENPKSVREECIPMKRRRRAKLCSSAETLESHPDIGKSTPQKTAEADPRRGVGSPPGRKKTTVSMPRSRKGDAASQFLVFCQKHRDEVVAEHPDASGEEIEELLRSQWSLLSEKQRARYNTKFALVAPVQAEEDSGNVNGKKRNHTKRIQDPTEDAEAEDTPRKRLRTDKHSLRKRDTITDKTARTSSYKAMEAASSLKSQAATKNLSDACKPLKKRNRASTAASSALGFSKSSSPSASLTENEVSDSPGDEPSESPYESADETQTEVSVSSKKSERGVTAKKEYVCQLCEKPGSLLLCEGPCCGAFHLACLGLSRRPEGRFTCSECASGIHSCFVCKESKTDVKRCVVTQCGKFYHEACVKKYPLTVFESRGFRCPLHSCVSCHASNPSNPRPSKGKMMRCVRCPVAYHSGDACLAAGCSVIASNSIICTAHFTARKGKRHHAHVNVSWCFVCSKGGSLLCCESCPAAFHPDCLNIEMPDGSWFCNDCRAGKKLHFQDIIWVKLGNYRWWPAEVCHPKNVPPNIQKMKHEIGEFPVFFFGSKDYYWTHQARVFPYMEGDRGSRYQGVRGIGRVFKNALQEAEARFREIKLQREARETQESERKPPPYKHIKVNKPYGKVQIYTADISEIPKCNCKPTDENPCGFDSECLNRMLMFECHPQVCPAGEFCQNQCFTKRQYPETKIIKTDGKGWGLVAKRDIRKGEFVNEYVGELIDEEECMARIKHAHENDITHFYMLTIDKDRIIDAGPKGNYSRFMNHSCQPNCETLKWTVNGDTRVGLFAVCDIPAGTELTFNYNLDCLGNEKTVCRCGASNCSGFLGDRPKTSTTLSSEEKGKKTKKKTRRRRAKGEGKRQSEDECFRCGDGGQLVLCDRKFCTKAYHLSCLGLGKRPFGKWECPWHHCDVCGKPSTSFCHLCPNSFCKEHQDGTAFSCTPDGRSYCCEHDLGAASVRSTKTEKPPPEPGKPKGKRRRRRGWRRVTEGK
# MLL AF4-AF9 inh: blocks AF4 peptide binding to human AF9; AID 651704; inhibition, % at 10 µM; hit rate 0.47% among 350,000; AlphaScreen, biotin-AF4 peptide binding to FLAG-AF9;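 active = every replicate reaching a set inhibition limit, whatever the replicate mean, cut at about 25% in these data; inconclusive = mean inhibition reaches that limit but some replicates miss it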;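 also: 0% = plate neutral control median and 100% = total signal loss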
# RAD52 inh: inhibitors of human RAD52 DNA annealing; P43351; inhibition, % at 18.7 µM; recombinant RAD52 DNA annealing, FRET fluorescence; hit rate 0.46% among 360,000;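 active = every replicate showing at least 50% inhibition; inconclusive = mean inhibition at least 50% but not in every replicate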
# RAD52 DNA ctr: binds DNA, flagging false RAD52 inhibitor hits | Salmon sperm DNA/acridine orange FP displacement, DNA binding | AC50, µM | shares compounds with RAD52 inh | AID 652128 | hit rate 8% among 1,000;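 active = fitted half-maximal concentration for signal loss at or below twice the highest dose tested, in every separate run, actives reach about 64 µM in these data; inconclusive = runs disagree, or flat partial signal loss, or poor fit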
# CASP1 counter: selectivity counter-screen: inhibitors of human caspase-1; shares compounds with CASP6 VEID inh; purified caspase-1, Z-YVAD-R110 cleavage fluorescence; activity change, negative = inhibition, % at 35 µM; 100 tested, under 10 active;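 active = compounds lowering fluorescence whose fitted half-maximal concentration is no more than twice their top tested dose; inconclusive = flat fit with 30 to 70% inhibition, or poor fit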
# AID977621: wild-type E. coli growth inhibition versus H69 humanized strain – H69 mutant RFP, wild-type GFP, cherry-pick, dose response | shares compounds with rRNA inh HTS | fluorescence, 24 h | activity change, negative = inhibition at 50 µM | 1,900 tested, under 10 active;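 active = Wild-type ribosome reporter drop at least double the humanized mutant ribosome reporter drop, growth loss under a set limit; inconclusive = no clear call, values can overlap the other calls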;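 also: wild-type GFP and H69 mutant RFP strains grown together 50/50 in each well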
# AID977628: growth of wild-type and h24-humanized E. coli strains – h24 mutant RFP vs wild-type GFP, cherry-pick, dose response; 1,900 tested, under 10 active; activity change, negative = inhibition at 50 µM; shares compounds with rRNA inh HTS; E. coli WT GFP strain growth, fluorescence, 24 h; AID 977628;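 active = compound lowering the normal-ribosome reporter at least twice as much as the humanized-ribosome reporter, growth loss under a set limit; inconclusive = no clear call, values can overlap the other calls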;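 also: wild-type GFP and h24 humanized RFP strains co-cultured 1 to 1 per well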
# Alpha artifact: counter-screen for NSD2 inhibitors: AlphaScreen artifacts | shares compounds with NSD2 inh | AlphaScreen artifact counterscreen, preloaded methylated H4 peptide | AC35, µM (doses to about 10 µM), inactives show at the highest dose activity change, negative = signal loss | hit rate 9.4% among 1,500; call rule not given here
# The depositor's hits bear a star; i = inactive; ? = inconclusive; / = not tested or not shown.
SMILES,rRNA inh HTS,CASP6 VEID inh,NSD2 inh,MLL AF4-AF9 inh,RAD52 inh,RAD52 DNA ctr,others
O=[N+]([O-])c1ccc(COc2ccccc2CN2CCCC2)cc1,-11,-23,/,2,77*,i,
CC(C)NC(=O)N(C)C[C@H]1Oc2ccc(NC(=O)Cn3cnnn3)cc2C(=O)N([C@@H](C)CO)C[C@H]1C,6,/,/,/,/,/,
CCN(CC)c1cc(Cl)c2nonc2c1N,8,5,8,-2,-13,/,
CCOC(=O)c1c(CN(C)C)n(-c2ccccc2)c2cc(Br)c(OC)cc12,-54,1,4,10,15,/,
COc1cc(NC(C)CCCN)c2ncccc2c1 (centres undefined),/,91*,/,31*,84*,i,CASP1 counter=1
CCN(CC)CCCN(C(=O)c1ccco1)c1nc(-c2ccc(C)cc2)cs1,-34*,6,48,17,52*,i,AID977621=?;AID977628=?
CO[C@H]1CN(C)C(=O)c2ccc(NC(=O)C3CCCC3)cc2OC[C@H](C)N(C(=O)CC2CC2)C[C@H]1C,0,0,/,-2,-3,/,
CC1CCN(Cc2c(C(=O)N/N=C/c3cc(Br)ccc3O)nnn2-c2nonc2N)CC1,5,-3,6,1,2,/,
Nc1ccc2nc(-c3ccc(Cl)cc3)[nH]c2c1,-17*,-1,/,?,51*,i,AID977628=-8.8
CCN(CC)CCCN(Cc1cc2cc3c(cc2[nH]c1=O)OCO3)C(=S)NCCCN(C)C,19,-64,80*,0,90*,i,Alpha artifact=-7%
CS(=O)(=O)Nc1ccc2c(c1)[C@H]1C[C@@H](CC(=O)NCc3ccc(Oc4ccccc4)cc3)O[C@H](CO)[C@H]1O2,1,-1,/,1,7,/,
CN(C)CCCNc1cc(O)c2ncccc2c1,80,87*,/,76*,70*,i,CASP1 counter=6
C[C@H](CO)N1C[C@H](C)[C@@H](CN(C)C(=O)Nc2ccc(F)cc2)Oc2ccc(NC(=O)c3ccncc3)cc2C1=O,4,0,/,-2,0,/,
Cc1cc(C)c2nc3sc(=Cc4ccc(-c5ccccc5C(=O)O)o4)c(=O)n3c2c1,-1,/,/,-2,-136,/,
CCOC(=O)c1cnc2c(ccc3ccccc32)c1NCCCN(C)C,-26*,-11,-4,0,96*,?,AID977621=-4.3
O=C(/C=C/c1ccc(F)cc1)N1CCc2ccccc2C1,-9,6,1,-26,-27,/,
COc1cc(-c2ccc(N3C(c4ccsc4)=Cc4ccc(F)cc4C3c3c[nH]c4ccc(C#N)cc34)cc2)cc(OC)c1OC (centres undefined),-25*,0,/,-2,71*,i,AID977621=-5.6;AID977628=-2.1
COc1ccc(CN(C)C[C@H]2OCCCC[C@H](C)Oc3ccc(NC(=O)CCC(F)(F)F)cc3C(=O)N([C@H](C)CO)C[C@@H]2C)cc1,1,1,/,-3,4,/,
CCN(CC)CCNC(=S)Nc1ccc2nc(N3CCCC3)cc(C)c2c1,22,-53,66*,9,76*,i,Alpha artifact=-4%
CCOC(=O)c1nnc(-c2ccccc2)o1,/,/,4,/,/,/,
Cc1nn(C)cc1NC(=O)C[C@H]1CC[C@H]2[C@H](COc3ccc(NC(=O)C(C)C)cc3C(=O)N2C)O1,2,/,/,/,/,/,
CC(C)(C)c1ccc(NC(=O)COC(=O)c2ccc([N+](=O)[O-])s2)cc1,/,/,17,/,/,/,CASP1 counter=-9
Oc1cccc(Nc2c3ccccc3nc3ccccc23)c1,-17,-1,-1,0,82*,?,
